# Screening data (PubChem BioAssay)
# VACV Venus inh – vaccinia inhibition (Venus reporter); AID 720580; 330,000 tested, 0.46% active; Potency, µM (doses to about 36.5 µM), without a hit: top-dose activity change, negative = inhibition, most hits filed as inhibitors; Vaccinia virus Venus reporter expression, fluorescence; calls by dose curve; tested in A549 cells; further: potency means the concentration at half of the fitted maximal effect; on the % scale 0 is the no-effect control and ±100 the full control effect; nearly all actives have a fitted effect of over 30% in size
# Shiga toxin inh – blocks Shiga toxin action in Vero cells. Vero cells, Shiga toxin protein synthesis inhibition reporter. 290,000 tested, 9.2% active. inhibition, % at 38.7 µM; in the data active means inhibition mostly above about 28%, no sharp cut-off; inactive means mostly below about 43%; further: 0% is about no effect
# Cycloheximide cs – counter-screen for Shiga toxin inhibitors: cycloheximide protein synthesis inhibition; max response, %; 300,000 tested, 12% active; AID 2314; cell reporter, cycloheximide protein synthesis inhibition counterscreen; in the data active means max response mostly above about 13%, no sharp cut-off; inactive means mostly below about 14%; further: read at 38.3 µM for the half of the compounds with a filed dose; 0% is about no effect
# Vaccinia mCherry – inhibitors of vaccinia virus infection (mCherry reporter signal). 310,000 tested, 0.63% active. Vaccinia virus mCherry reporter infection, fluorescence. AID 720579. Potency, µM (series often up to 36.5 µM), without a hit: at the highest dose activity change, negative = inhibition, usual class: inhibitors; calls by dose curve; tested in A549 cells; further: potency means the concentration at half of the fitted maximal effect; on the % scale 0 is the no-effect control and ±100 the full control effect; nearly all actives have a fitted effect of over 35% in size
# MARV entry inh – Marburg virus entry inhibition. 300,000 tested, 1.8% active. Potency, µM (top dose mostly 37.8 µM), for inactives: at the highest dose activity change, negative = inhibition, hits mostly inhibitors. Marburg virus pseudotyped entry inhibition, cell reporter; calls by dose curve; tested in HEK293 cells; further: potency means the concentration at half of the fitted maximal effect; on the % scale 0 is the no-effect control and ±100 the full control effect
# LASV entry inh – blocks Lassa virus binding to or entry into cells. 300,000 tested, 1.2% active. Potency, µM (top dose mostly 37.9 µM), inactives show top-dose activity change, negative = inhibition, usual class: inhibitors. Lassa virus pseudotype entry inhibition, cell reporter; calls by dose curve; tested in HEK293 cells; further: potency means the concentration at half of the fitted maximal effect; on the % scale 0 is the no-effect control and ±100 the full control effect; nearly all actives have a fitted effect of over 50% in size
# Numbers without * were called inactive; i = inactive; u = inconclusive; x = no result given; + = active, no number; [ ] = another dose, or the depositor's remark. Shown is part of a subset that was picked to be rich in hits.
SMILES,VACV Venus inh,Shiga toxin inh,Cycloheximide cs,Vaccinia mCherry,MARV entry inh,LASV entry inh
Nc1c(C(=O)Nc2ccccc2Cl)c2ccccn2c1C(=O)c1ccccc1,4%,x,x,-8%,-1%[46.1 µM],30%[46.1 µM]
COc1cccc(OCc2cc(C(=O)N3CCN(c4ccccc4OC)CC3)no2)c1,x,70*,29*,x,x,x
O=C(NCC1CCCO1)C(c1ccncc1)N(Cc1cccs1)C(=O)CN1C(=O)c2ccccc2S1(=O)=O (stereo not drawn),5%,30,11*,5%,15%[46.1 µM],-8%
CCc1ccc(NC(=O)C2CCN(S(=O)(=O)c3c(C)noc3/C=C\c3ccc(OC)cc3)CC2)cc1,-16%,x,x,-10%,u,29%[46.1 µM]
Nc1c2c(nc3ccccc13)CCN(Cc1ccccc1)C2,-21%,5,15*,-9%,x,x
COc1cc(C(=O)N/N=C(\c2ccccc2)c2ccccn2)cc(OC)c1OC,x,-13,-8,x,x,x
CCOc1ccc(C(=O)Nc2nnc(SCc3cc(=O)n4ccccc4n3)s2)cc1,-16%,x,x,-12%,x,3%[46.1 µM]
COC(=O)COc1ccc(Oc2nc(NC(C)(C)C)nc(N3CCOCC3)n2)nn1,-9%,x,x,-4%,u,2%[46.1 µM]
COc1cccc2c1Oc1cc([N+](=O)[O-])cc(N(C)C(C)=O)c1C=C2,-21%,0,-2,7.1µM*,-29%[46.1 µM],-11%[46.1 µM]
CC(C)CC(NC(=O)c1ccco1)C(=O)Nc1ccc2c(c1)OCCO2 (stereo not drawn),x,84*,72*,x,-3%,x
CCOC(=O)c1ccc(N2CCN(c3cccc(Cl)c3)CC2)c(NC(=O)Nc2ccc(OC)cc2OC)c1,-3%,x,x,-8%,x,u
COc1ccc(Cl)cc1N(C)C(=O)Cc1noc2ccc(C)cc12,-5%,x,x,-13%,x,-6%[46.1 µM]
CN1CCN(c2ccc(NC(=O)N3CCc4ccccc43)cc2)CC1,-20%,20,18*,-30%,u,-31%[46.1 µM]
O=C(Cc1cccs1)Nc1ccc(F)cc1F,0%,19,-4,i,9%[46.1 µM],18%[46.1 µM]
COC(=O)c1cc(C(=O)Nc2nc3ccccc3[nH]2)cc([N+](=O)[O-])c1,-5%,49*,16,-7%,1%[46.1 µM],17%
N/C(=N\OC(=O)c1ccc2c(c1)OCO2)c1ccc(Cl)cc1,-6%,91*,62*,-4%,-24%,-30%
Cc1ccc(S(=O)(=O)N(Cc2ccc(Cl)cc2)c2ccccc2C(=O)NCc2ccco2)cc1,-28%,44*,33*,i,u,-15%
Cc1ccc(CONC(=O)c2ccccc2)cc1,-7%,67*,40*,5%,8%[46.1 µM],u
COC(=O)N[C@H](CC(C)=O)c1ccc(Cl)cc1,x,x,x,x,3%[14.2 µM],x
NNC(=S)Nc1ccc(C(F)(F)F)cc1Cl,x,-1,2,x,x,x
CC(=O)N/C(=C/c1ccc2c(c1)OCO2)C(=O)O,12%,8,1,11%,u,0%
COc1ccc(S(=O)(=O)Nc2cccc3c2O[C@H](CN(C)CC2CCCCC2)[C@@H](C)CN([C@H](C)CO)C3=O)cc1,-8%,x,x,i,x,x
CC(C)OC(=O)/C(C#N)=C/c1ccc(-c2ccc(Cl)c(Cl)c2)o1,-10%,x,x,i,x,25%[46.1 µM]
S=C(Nc1ccc2nsnc2c1)N1CCCCCC1,-1%,35,-6,-16%,-1%[46.1 µM],19%[46.1 µM]
COc1cc(S(=O)(=O)NCCCn2ccnc2)ccc1F,x,x,1,x,x,x
SMILES,VACV Venus inh,Shiga toxin inh,Cycloheximide cs,Vaccinia mCherry,MARV entry inh,LASV entry inh
Cc1cc(C)cc(-n2c(C)cc(C(=O)CSc3nnnn3C)c2C)c1,-14%,39,17,x,u,u
O=C1Nc2ccccc2/C1=N/c1sc2c(c1C(=O)NCCc1ccccc1)CCCC2,-10%,39*,34,i,-12%,-11%
CCCCCc1ccc(-c2cn(Cc3ccc(C(=O)c4ccccc4)cc3)nn2)cc1,u,9,-4,-14%,x,x
CC/C(=N\NC(=O)Nc1ccccc1)c1c(O)n(Cc2ccccc2)c(=O)[nH]c1=O,-9%,105*,35*,-1%,-2%,-2%
Cc1cc(-c2ccc(Cl)s2)n[nH]1,-6%,82*,29*,-20%,u,23%
COc1ccc(NC(=O)C2=C(C)NC(=S)NC2c2ccc(O)c(OC)c2)cc1 (stereo not drawn),1%,-12,1,-3%,u,-7%[46.1 µM]
Cc1ccsc1CN(C)CC(=O)Nc1ccc([N+](=O)[O-])cc1Cl,-9%,27,-1,-30%,10µM*,u
O=C(Nc1ccccc1N1CCCC1)c1cccc(-c2cc3ccccc3oc2=O)c1,-5%,29,18*,-15%,-13%,-2%
CCCCOCCCNc1ncnc2c1[nH]c1ccccc12,x,-6,-3,x,5.2µM*,u
Cc1[nH]c2ccccc2c1C(=O)C(=O)NCCc1c[nH]c2ccccc12,x,-5,-4,x,x,x
CN(C)C(=O)N1CCCC(C(=O)NCCc2ccccc2)C1 (stereo not drawn),x,95*,26*,x,14%,8%
COc1ccccc1CNC(=O)CNC(=O)c1ccc(Br)o1,-17%,-3,-3,-15%,14%,8%
Fc1cccc(Cc2noc(CN3CCN(C4CCc5ccccc5C4)CC3)n2)c1 (stereo not drawn),-3%,4,-3,-21%,13%[46.1 µM],9%
COc1cc(NC(=O)COC(=O)CO/N=C(\C)c2ccc3c(c2)OCO3)cc(OC)c1OC,-23%,x,x,-26%,20%,-3%[46.1 µM]
CCOC(=O)C1CCN(C(=O)c2cc3cc4cc(OC)ccc4nc3o2)CC1,-12%,29,32*,i,u,2%
O=C(CSc1ccc(-c2ccc(F)cc2)nn1)N1CCN(c2ccccc2)CC1,-6%,-5,-4,-14%,17%,2%
CC1(C(=O)N2CCN(Cc3ccccc3Cl)CC2)CC1(Cl)Cl (stereo not drawn),x,120*,20*,x,x,x
COc1ccc2nc3oc(C(=O)N4CCCCC4)cc3cc2c1,u,76*,30*,-18%,u,u
COc1ccc(S(=O)(=O)N2CCN(Cc3cccc(Cl)c3)CC2)cc1,-1%,3,-4,x,-1%,-28%
COc1ccc(/C=N\NC(=O)c2ccccc2F)cc1COc1ccc(F)cc1,-15%,2,2,-5%,u,-18%[46.1 µM]
CCOc1nc(-c2ccc(C)cc2)ccc1-c1noc(-c2ccccc2F)n1,-13%,x,x,-9%,u,-7%[46.1 µM]
COC(=O)c1c(-c2ccc(C)cc2)csc1NC(=O)C1CC=CCC1C(=O)O (stereo not drawn),-9%,+,10,0%,u,u
CCOC(=O)c1[nH]c(C)c(CCC(=O)NCc2ccc(OCC)cc2)c1C,-6%,x,x,-14%,x,-23%[46.1 µM]
COc1ccc(/C=C2\N=C(SC)N(C)C2=O)cc1,-7%,18,12*,-11%,12%,-3%
CCNC(=S)N/N=C(\C)c1cc2ccccc2o1,-27%,10,18*,u,25%,3%
